Rab9 promoter act: Rab9 promoter activation; Huh7 Rab9 promoter-luciferase reporter, luminescence, 24 h; Potency, µM (series often up to 9.22 µM), usual class: activators; 2.8% of 320,000 active; AID 485297; further: nearly all actives have a fitted effect of over 60% in size
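Steps: seed 1500 Huh7 Rab9-luc cells per well, rest 2 h at 37 °C; add compound in DMSO; incubate 24 h; add luciferase reagent, 10 min ambient; read luminescence.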
NPC1 promoter act: activates the NPC1 promoter; AID 485313; 2.4% of 320,000 active; Potency, µM (highest dose often 9.22 µM), actives largely listed as activators; Huh7 NPC1 promoter luciferase reporter, 24 h; further: nearly all actives have a fitted effect of over 60% in size
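Compounds in DMSO were transferred onto Huh7 NPC1-luciferase reporter cells pre-incubated 2 h; after 24 h at 37 °C, Amplite reagent was dispensed and luminescence recorded 10 min later.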
FLuc counter: counter-screen for miR-21 project: firefly luciferase inhibitors or activators | purified FLuc, Km substrates, luminescence inhibition | Potency, µM (doses to about 57.5 µM), actives largely listed as inhibitors | P08659 | 6.9% of 360,000 active; further: nearly all actives have a fitted effect of over 55% in size
Target sequence (P08659 whole entry, looked up): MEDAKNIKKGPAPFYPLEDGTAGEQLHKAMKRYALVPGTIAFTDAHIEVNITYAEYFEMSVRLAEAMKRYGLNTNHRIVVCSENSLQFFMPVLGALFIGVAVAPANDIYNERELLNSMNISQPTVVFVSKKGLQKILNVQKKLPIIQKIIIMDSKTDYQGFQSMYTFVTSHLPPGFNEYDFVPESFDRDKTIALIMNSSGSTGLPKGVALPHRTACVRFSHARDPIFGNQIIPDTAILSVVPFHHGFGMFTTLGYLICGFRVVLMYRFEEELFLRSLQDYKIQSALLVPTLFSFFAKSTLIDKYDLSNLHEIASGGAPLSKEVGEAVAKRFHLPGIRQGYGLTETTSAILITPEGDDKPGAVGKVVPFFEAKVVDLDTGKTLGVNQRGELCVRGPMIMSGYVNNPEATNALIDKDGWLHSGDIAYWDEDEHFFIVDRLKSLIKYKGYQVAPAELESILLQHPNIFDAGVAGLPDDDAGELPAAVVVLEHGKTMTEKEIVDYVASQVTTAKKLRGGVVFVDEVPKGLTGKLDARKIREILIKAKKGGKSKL
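Purified P. pyralis luciferase (10nM final) with 10uM D-luciferin and 10uM ATP (Km levels) in 50mM Tris acetate pH 7.5, 10mM Mg acetate, 0.01% Tween-20, 0.05% BSA; qHTS 6-point titration, ~60 µM downward; luminescence read.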
ELG1 DNA repair: ELG1-dependent DNA repair inhibition. HEK293T ELG1-luciferase reporter, luminescence, 16 h; DNA damage induced by 5-fluorouridine. Potency, µM (series often up to 46.1 µM), hits mostly inhibitors. 2.3% of 330,000 active; further: nearly all actives have a fitted effect of over 55% in size
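In this reporter screen, reduction of luminescence relative to DMSO vehicle indicated activity. Compounds and 5-fluorouridine were added together to 2,000 cells per well, incubated for 16 hr at 37 °C, then developed with ONE-Glo.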
ELG1 genotoxic: inducers of genotoxicity in HEK293T ELG1-luciferase cells; HEK293T ELG1-luciferase reporter, luminescence, 16 h; Potency, µM (doses to about 46 µM), actives largely listed as activators; 1.3% of 330,000 active; AID 504466; further: nearly all actives have a fitted effect of over 60% in size
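Step 1: seed 2,000 HEK293T ELG1-luciferase cells per well. Step 2: add compound or DMSO, incubate 16 hr at 37 °C. Step 3: ONE-Glo, 30 min at room temperature, read luminescence.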
SMN2 splice enh: increases expression of the SMN2 splice variant; 2.8% of 210,000 active; HEK293 SMN2-luciferase splicing reporter, luminescence, 30-36 h; Potency, µM (top dose mostly 46.1 µM), actives largely listed as activators; further: nearly all actives have a fitted effect of over 55% in size
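qHTS luciferase splicing reporter: luminescence rises when SMN2 exon 7 is included in transfected HEK293 cells. Compound exposure lasted 30-36 h at 37C, with 4.5 mM final sodium butyrate as control, followed by a ONE-Glo read.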
Of the large screens only hits and unclear results are named; the others gave an inactive call. Compounds with a hit are over-represented: about 9.2% of the library has one in this group of screens. The call rests on the fitted dose curve; in most records, active means well fitted curve in the direction sought with a large enough effect; inconclusive means small, poorly fitted or top-dose-only effect, or another doubt; inactive means no such curve, though single readings can be large; an effect the other way counts as inactive or inconclusive.

CCOc1ccc(CCNC(=O)CSC(=S)N2CCCC2)cc1OCC	none (no result: SMN2 splice enh)
Oc1ccc(/C=N/Nc2nccnc2Cl)cc1	Rab9 promoter act 3.2µM, NPC1 promoter act 4µM, FLuc counter 11µM, ELG1 DNA repair inconclusive, ELG1 genotoxic 12µM, SMN2 splice enh inconclusive
CC(C)[C@H](NC(=O)c1ccccc1)C(=O)Nc1ccc2c(c1)OCO2	ELG1 DNA repair inconclusive (no result: SMN2 splice enh)
O=C(CSc1nnc(COc2ccc(Cl)cc2Cl)o1)Nc1ccccn1	FLuc counter inconclusive, ELG1 DNA repair inconclusive (no result: SMN2 splice enh)
COc1ccc(-c2nn(-c3ccccc3)cc2C(=O)Nc2cccc(C(=O)O)c2)cc1[N+](=O)[O-]	FLuc counter inconclusive (no result: SMN2 splice enh)
CC1(C)CCc2cc(-c3ccnc(=S)[nH]3)ccc2O1	Rab9 promoter act 0.631µM, NPC1 promoter act 0.447µM, FLuc counter 10.7µM, ELG1 DNA repair inconclusive, ELG1 genotoxic 1.46µM (no result: SMN2 splice enh)
COC(=O)CNC(=S)NC(=O)c1ccc(C(C)(C)C)cc1	FLuc counter 13µM
Cc1ccc2oc(-c3ccc(C)c(NC(=O)c4ccc(C(C)(C)C)cc4)c3)nc2c1	none (no result: Rab9 promoter act, NPC1 promoter act, ELG1 DNA repair, ELG1 genotoxic)
O=[N+]([O-])c1cc(Br)c2nsnc2c1N1CCOCC1	none (no result: SMN2 splice enh)
Cc1cccc(NC(=O)c2ccco2)c1C	none (no result: SMN2 splice enh)
CC(C)(C)C(=O)Nc1ccc(N2CCN(c3ccc(C(F)(F)F)cn3)CC2)nc1	ELG1 DNA repair 9.2µM (no result: SMN2 splice enh)
CCc1ccc(NC(=O)c2cnn(-c3ccccc3)c2C)cc1	Rab9 promoter act 0.56µM, NPC1 promoter act 0.5µM, FLuc counter 0.67µM, ELG1 DNA repair inconclusive, ELG1 genotoxic inconclusive, SMN2 splice enh 5.6µM
Cn1c(=O)c(-c2ccccc2[N+](=O)[O-])c(Cl)c2ccccc21	none (no result: SMN2 splice enh)
COc1cc(/C=C2\SC(=S)N(NC(=O)c3ccccc3O)C2=O)ccc1O	FLuc counter 17µM (no result: SMN2 splice enh)
Cc1ccc(-c2nnc(NC3CCCCC3)c3ccccc23)cc1S(=O)(=O)N1CCN(C)CC1	ELG1 DNA repair 23µM
Cc1cccc(CNC(=O)CCCn2c(=O)c3cccn3c3ccc(F)cc32)c1	none (no result: Rab9 promoter act, NPC1 promoter act, ELG1 DNA repair, ELG1 genotoxic, SMN2 splice enh)
COc1ccc(NC(=O)C2=C(C)Nc3nc(SCc4ccccc4C)nn3C2c2cc(OC)c(O)c(OC)c2)cc1 (centres undefined)	none (no result: Rab9 promoter act, NPC1 promoter act, ELG1 DNA repair, ELG1 genotoxic)
CCC(C(=O)NCCc1ccc(OC)c(OC)c1)n1nc(C)c2sc3ccccc3c2c1=O (centres undefined)	FLuc counter 19µM (no result: Rab9 promoter act, NPC1 promoter act, ELG1 DNA repair, ELG1 genotoxic, SMN2 splice enh)
c1ccc(-n2cnc3cc(NCc4ccccn4)ccc32)cc1	Rab9 promoter act inconclusive, NPC1 promoter act inconclusive, FLuc counter 15µM, ELG1 DNA repair inconclusive, ELG1 genotoxic inconclusive (no result: SMN2 splice enh)
COc1ccc([N+](=O)[O-])c(OC)c1C(=O)NC(=O)Nc1nc(C)nc(C)n1	none (no result: SMN2 splice enh)
Cc1ccc(NC(=O)C2CC3CCC2C3)c(Br)c1 (centres undefined)	Rab9 promoter act inconclusive, NPC1 promoter act 3.98µM, FLuc counter 16.9µM, ELG1 DNA repair inconclusive, ELG1 genotoxic inconclusive (no result: SMN2 splice enh)
CC(C)(C)C(=O)Nc1ccc(-c2nc3ccc(NC(=O)C(C)(C)C)cc3[nH]2)cc1	FLuc counter 1.9µM, SMN2 splice enh inconclusive (no result: Rab9 promoter act, NPC1 promoter act, ELG1 DNA repair, ELG1 genotoxic)
CC(C)C(=O)O/N=C1\CCS(=O)(=O)c2sccc21	none
Cc1ccc(NC(=O)CCCOc2ccccc2)cc1S(=O)(=O)N1CCOCC1	ELG1 DNA repair inconclusive (no result: FLuc counter, SMN2 splice enh)
O=C(CCCOc1ccccc1)Nc1ccc(Cl)c(S(=O)(=O)N2CCOCC2)c1	ELG1 DNA repair 13µM (no result: Rab9 promoter act, NPC1 promoter act, FLuc counter, SMN2 splice enh)
CC(C)(C)c1ccc(C(=O)NNC(=S)NC(=O)c2cccnc2)cc1	FLuc counter 19µM, ELG1 DNA repair inconclusive (no result: SMN2 splice enh)
O=C(Nc1ccc(Cl)cc1F)c1cc(S(=O)(=O)NCc2ccc3c(c2)OCO3)ccc1F	none (no result: Rab9 promoter act, NPC1 promoter act, ELG1 DNA repair, ELG1 genotoxic, SMN2 splice enh)
COCCn1c(C)cc(C(=O)CSc2nnnn2C2CCCC2)c1C	Rab9 promoter act inconclusive, NPC1 promoter act 0.1µM, FLuc counter 0.085µM, ELG1 DNA repair inconclusive, ELG1 genotoxic inconclusive (no result: SMN2 splice enh)
COc1cccc(-c2ccc3ncnc(NCc4cccc(F)c4)c3c2)c1	none (no result: ELG1 DNA repair, ELG1 genotoxic, SMN2 splice enh)
CCOC(=O)c1cc(-c2ccccc2)sc1NC(=O)C(C)C	none
O=C(Nc1cccc(-c2cnc3ccccc3n2)c1)c1ccco1	FLuc counter inconclusive, ELG1 DNA repair inconclusive
